Laboratory results published in PubChem BioAssay.
Results filed as inconclusive are left out. Active and inactive are the calls of the source.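 Rule for the calls, unless noted: active = percent response above a set limit, the screen-wide mean plus 3 SD (cut at about 130% in these data); inactive = the rest.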

Assays:
[1] = yeast TOR pathway RPL19A-GFP modulators, primary screen, cell-based, S. cerevisiae, multiplex flow cytometry (AID 1862; in the data active = percent of DMSO control GFP below about 86%;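 note: lower values mimic rapamycin by blocking the RPL19A rise seen in DMSO cells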); conditions: S. cerevisiae RPL19A-GFP strain, flow cytometry fluorescence, 3 h; at 10 µM; stronger effect = lower value
[2] = modulators of MEP2-GFP levels in yeast, primary screen, S. cerevisiae, multiplex flow cytometry (AID 1867;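 active = GFP response, as percent of the DMSO control, above the screen-wide mean plus 3 SD, about 139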;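 note: median GFP channel fluorescence of barcode-gated MEP2-GFP cells measured by flow cytometry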); conditions: S. cerevisiae MEP2-GFP strain, 3 h, at 10 µM, stronger effect = higher value, 100% means same as DMSO wells
[3] = modulators of CIT2-GFP expression in yeast, primary screen, S. cerevisiae, GFP fusion, multiplex flow cytometry (AID 1870); conditions: 3 h, at 10 µM, stronger effect = higher value;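 note: barcoded CIT2-GFP strain pooled with four other GFP strains with rapamycin as positive control; median GFP fluorescence per well over plate mean of DMSO wells so 100% = DMSO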
[4] = modulators of LAP4-GFP expression in yeast, primary screen, S. cerevisiae, multiplex flow cytometry (AID 1873;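 active = GFP signal, as percent of the solvent control, above the screen mean plus 3 SD, about 149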); conditions: 3 h, at 10 µM, stronger effect = higher value
[5] = modulators of AGP1-GFP expression in yeast TOR pathway, primary screen, cell-based, multiplex flow cytometry, S. cerevisiae (AID 1887;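 active = GFP signal above the screen-wide mean plus 3 SD, that is over about 124.5% of the solvent control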;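 note: AGP1-GFP fusion strain of S. cerevisiae within a five-strain barcoded multiplex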); conditions: 3 h, at 10 µM, stronger effect = higher value
[6] = inhibitors of CD8+ T cell-vesicle binding, pilot screen, LFA-1/ICAM-1 modulator project, MLPCN validation set, flow cytometry (AID 2523;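 active = response below a set limit, under 55% cells CD8-positive and vesicle-bound, and CD8 cells' 90th-percentile brightness under 279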;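 for vesicle binding response: mean PE anti-B7-1 fluorescence of CD8+ cells relative to row control; 100% = QL9-loaded vesicles with DMSO vehicle in the same plate row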); conditions: 2C mouse CD8+ T cells, at 7 µM, stronger effect = lower value; double positive events: measured here: CD8+/vesicle+ event percentage
[7] = target: Integrin beta-1 (Homo sapiens) + Integrin alpha-4 (Homo sapiens) (UniProt P13612+P05556); assay: inhibition of HUTS-21 binding to VLA-4, pilot screen, VLA-4 allosteric modulator project, U937 cells, HUTS-21 mAb, flow cytometry, validation set (AID 2674;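 active = inhibition above 50%, about 3 SD of the validation set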;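 note: antibody binding induced by the VLA-4 ligand LDV present at three times its Kd; 0% = LDV ligand with antibody and no compound and 100% = antibody without LDV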); conditions: HUTS-21 LIBS mAb binding, at 6.7 µM, stronger effect = higher value, binding induced by LDV ligand
Integrin beta-1 (Homo sapiens) + Integrin alpha-4 (Homo sapiens), sequence (P05556 whole entry, looked up): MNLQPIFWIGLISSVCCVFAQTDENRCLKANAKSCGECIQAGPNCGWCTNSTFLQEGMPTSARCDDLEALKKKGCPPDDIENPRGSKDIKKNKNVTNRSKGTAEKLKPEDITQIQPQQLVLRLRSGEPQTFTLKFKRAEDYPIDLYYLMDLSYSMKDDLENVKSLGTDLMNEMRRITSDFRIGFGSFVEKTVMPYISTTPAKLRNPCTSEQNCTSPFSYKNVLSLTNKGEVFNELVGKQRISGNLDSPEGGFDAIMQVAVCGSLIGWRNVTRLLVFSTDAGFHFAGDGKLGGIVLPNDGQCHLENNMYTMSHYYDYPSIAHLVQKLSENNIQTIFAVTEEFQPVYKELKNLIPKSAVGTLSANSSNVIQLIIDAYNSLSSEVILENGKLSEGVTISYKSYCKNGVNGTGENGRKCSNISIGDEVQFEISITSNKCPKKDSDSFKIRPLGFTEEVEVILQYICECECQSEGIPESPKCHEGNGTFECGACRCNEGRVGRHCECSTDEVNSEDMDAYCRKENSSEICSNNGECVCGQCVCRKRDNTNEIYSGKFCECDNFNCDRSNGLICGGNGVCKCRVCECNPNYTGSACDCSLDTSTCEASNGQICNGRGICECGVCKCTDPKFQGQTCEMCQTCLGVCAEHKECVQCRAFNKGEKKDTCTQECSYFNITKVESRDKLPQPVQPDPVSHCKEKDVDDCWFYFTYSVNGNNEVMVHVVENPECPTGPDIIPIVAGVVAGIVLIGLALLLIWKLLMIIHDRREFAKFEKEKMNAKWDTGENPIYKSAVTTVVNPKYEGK
Integrin beta-1 (Homo sapiens) + Integrin alpha-4 (Homo sapiens), sequence (P13612 whole entry, looked up): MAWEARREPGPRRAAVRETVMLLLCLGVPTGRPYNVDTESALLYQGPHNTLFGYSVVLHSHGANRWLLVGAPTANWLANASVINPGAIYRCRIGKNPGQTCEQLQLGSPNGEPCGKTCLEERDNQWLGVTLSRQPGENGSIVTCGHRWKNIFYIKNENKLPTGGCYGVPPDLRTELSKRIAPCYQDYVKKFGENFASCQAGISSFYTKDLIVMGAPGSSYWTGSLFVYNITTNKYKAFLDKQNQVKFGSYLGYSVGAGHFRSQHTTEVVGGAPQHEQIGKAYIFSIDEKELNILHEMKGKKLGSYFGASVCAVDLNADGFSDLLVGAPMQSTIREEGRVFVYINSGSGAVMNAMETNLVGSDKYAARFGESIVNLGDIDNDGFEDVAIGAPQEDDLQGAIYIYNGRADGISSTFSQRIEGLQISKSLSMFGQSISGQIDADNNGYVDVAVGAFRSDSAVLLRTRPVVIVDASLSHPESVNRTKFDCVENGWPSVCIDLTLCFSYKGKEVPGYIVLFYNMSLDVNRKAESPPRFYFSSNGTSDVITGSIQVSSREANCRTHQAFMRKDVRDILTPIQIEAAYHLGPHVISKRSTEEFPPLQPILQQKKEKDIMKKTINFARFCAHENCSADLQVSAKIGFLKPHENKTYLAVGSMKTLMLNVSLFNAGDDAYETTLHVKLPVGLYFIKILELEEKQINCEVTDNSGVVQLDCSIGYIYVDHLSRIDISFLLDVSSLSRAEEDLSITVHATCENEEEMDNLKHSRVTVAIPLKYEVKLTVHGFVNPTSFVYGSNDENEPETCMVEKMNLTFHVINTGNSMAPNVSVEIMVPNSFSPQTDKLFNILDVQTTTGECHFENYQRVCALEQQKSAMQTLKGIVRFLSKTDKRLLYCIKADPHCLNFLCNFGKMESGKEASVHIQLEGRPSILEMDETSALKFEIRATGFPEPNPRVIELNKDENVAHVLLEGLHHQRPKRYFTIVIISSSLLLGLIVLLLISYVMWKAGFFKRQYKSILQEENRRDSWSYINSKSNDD

[8] = superoxide lowering in aged yeast cells, pilot screen, validation compound set (AID 2706;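 active = superoxide response below 65% of plate, a cut near 3 SD across the whole screen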;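 note: yeast exposed to compound for one week at 30 degrees C before staining; 100% = mean of all compound wells on the same plate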); conditions: S. cerevisiae aging, superoxide DHE fluorescence; at 10 µM; stronger effect = lower value
[9] = target: Beta-adrenergic receptor kinase 1 (Homo sapiens) (UniProt P25098); assay: GRK2 binders displacing RNA aptamer, biochemical, validation, human GRK2, bead flow cytometry (AID 488806;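 active = aptamer binding inhibition above 30%, about 3 SD of noise from non-fluorescent compounds; inactive = inhibition at or below 30%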); conditions: bead-bound GRK2, FAM-aptamer displacement, at 10 µM, stronger effect = higher value
Beta-adrenergic receptor kinase 1 (Homo sapiens), sequence (P25098 whole entry, looked up): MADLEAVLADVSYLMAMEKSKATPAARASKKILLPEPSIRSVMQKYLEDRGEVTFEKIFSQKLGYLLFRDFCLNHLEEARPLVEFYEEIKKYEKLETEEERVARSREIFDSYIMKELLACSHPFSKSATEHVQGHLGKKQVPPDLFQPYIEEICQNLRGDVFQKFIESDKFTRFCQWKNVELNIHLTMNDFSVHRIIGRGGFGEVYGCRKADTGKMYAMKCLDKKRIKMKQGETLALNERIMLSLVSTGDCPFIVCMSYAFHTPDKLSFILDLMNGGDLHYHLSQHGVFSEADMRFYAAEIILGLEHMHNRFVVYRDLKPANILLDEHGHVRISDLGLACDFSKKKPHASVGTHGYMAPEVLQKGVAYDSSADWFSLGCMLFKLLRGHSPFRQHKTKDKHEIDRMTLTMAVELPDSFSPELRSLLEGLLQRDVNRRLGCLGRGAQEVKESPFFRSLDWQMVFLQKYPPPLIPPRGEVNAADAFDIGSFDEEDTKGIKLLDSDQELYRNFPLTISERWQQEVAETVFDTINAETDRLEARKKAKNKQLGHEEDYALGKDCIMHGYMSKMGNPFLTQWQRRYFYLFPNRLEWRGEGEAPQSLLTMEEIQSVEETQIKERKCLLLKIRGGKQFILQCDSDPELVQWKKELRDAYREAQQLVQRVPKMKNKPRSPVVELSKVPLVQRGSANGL

[10] = target: Beta-2 adrenergic receptor (Homo sapiens) (UniProt P07550); assay: beta2AR agonists driving receptor internalization, pilot screen, cell-based, FAP fluorogen, flow cytometry, validation set (AID 504459;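 active = percent response above 42, roughly 3 SD of non-fluorescent test compounds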;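 note: agonist-driven loss of surface beta2AR via internalization measured by FAP dye flow cytometry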); conditions: Am2.2-beta2AR cells, FAP surface receptor flow cytometry; at 10 µM; stronger effect = higher value
Beta-2 adrenergic receptor (Homo sapiens), sequence (P07550 whole entry, looked up): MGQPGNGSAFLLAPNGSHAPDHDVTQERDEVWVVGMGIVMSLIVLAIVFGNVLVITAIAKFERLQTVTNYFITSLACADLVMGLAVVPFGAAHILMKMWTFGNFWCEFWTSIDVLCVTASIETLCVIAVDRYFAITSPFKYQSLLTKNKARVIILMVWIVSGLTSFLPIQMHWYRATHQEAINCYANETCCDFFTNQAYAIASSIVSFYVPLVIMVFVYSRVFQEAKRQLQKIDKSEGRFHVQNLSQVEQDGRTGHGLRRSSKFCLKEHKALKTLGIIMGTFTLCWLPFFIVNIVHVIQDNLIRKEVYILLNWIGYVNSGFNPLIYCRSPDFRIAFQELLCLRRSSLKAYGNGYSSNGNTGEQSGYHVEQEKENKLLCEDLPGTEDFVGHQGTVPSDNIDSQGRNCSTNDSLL

[11] = target: AP-2 complex subunit beta (Homo sapiens) (UniProt P63010); assay: inhibitors of arrestin peptide binding to AP2, pilot screen, biochemical, validation set, GST-AP2 beads, flow cytometry (AID 504541;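 active = inhibition above 54%, about 3 SD of non-fluorescent compounds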;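 note: AP2 carries R879A mutation and is captured from E. coli lysate; bead-bound FITC arrestin peptide fluorescence measuring arrestin peptide binding to AP2; 0% = DMSO wells and 100% = excess unlabeled arrestin peptide control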); conditions: FITC arrestin peptide, at 10 µM, stronger effect = higher value, AP2 beta2 appendage fragment, R879A mutant
AP-2 complex subunit beta (Homo sapiens), sequence (P63010 whole entry, looked up, the tested form may be a part, one chain of several): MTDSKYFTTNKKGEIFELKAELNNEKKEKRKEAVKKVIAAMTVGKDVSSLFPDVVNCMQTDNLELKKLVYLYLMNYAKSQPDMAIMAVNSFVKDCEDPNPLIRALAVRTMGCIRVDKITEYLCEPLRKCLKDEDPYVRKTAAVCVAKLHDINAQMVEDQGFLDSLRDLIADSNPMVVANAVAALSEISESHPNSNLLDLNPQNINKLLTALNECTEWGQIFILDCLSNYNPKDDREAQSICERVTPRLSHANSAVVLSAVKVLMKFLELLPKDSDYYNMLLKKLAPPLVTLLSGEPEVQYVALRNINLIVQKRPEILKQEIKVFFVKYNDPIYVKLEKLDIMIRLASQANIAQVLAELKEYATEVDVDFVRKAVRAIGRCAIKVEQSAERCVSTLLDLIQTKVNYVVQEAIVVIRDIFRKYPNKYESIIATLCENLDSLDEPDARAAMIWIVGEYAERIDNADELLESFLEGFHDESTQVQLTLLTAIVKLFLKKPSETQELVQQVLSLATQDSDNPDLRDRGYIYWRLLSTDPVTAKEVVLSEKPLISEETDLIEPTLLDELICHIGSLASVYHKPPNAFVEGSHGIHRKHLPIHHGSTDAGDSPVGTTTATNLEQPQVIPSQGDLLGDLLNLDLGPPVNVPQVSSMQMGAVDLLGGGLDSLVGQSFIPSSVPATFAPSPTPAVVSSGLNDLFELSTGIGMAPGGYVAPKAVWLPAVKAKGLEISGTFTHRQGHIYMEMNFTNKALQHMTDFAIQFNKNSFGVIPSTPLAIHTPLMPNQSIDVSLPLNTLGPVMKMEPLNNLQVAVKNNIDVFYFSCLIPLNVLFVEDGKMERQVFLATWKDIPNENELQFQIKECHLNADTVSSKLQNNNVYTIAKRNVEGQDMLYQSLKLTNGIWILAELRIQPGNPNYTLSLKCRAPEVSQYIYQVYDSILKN

[12] = yeast V-ATPase proton transport modulators, S. cerevisiae, pHLuorin, HTS validation (AID 504600; in the data active = response above about 15%;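 note: plate controls were DMSO for no effect and reference compound for full effect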); conditions: S. cerevisiae pHLuorin cytosolic pH, at 10 µM, stronger effect = higher value
[13] = tested on: anti-desmoglein-3 scFv antibody binding to human DSG3; assay: inhibitors of anti-DSG3 scFv binding to DSG3, pilot screen, biochemical, validation compound set, bead-based, flow cytometry (AID 588368;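 active = binding below the plate cutoff, the plate median minus 3 SD, with a reading above zero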;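 note: signal is the median channel fluorescence of bead-bound GFP antibody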); conditions: Protein G beads, DSG3-Fc, scFv-GFP binding, at 10 µM, stronger effect = lower value
[14] = inhibitors of fungal efflux pumps CDR1, CDR2, MDR1, pilot screen, validation compound set, multiplex, phenotypic (AID 588506;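 active = efflux inhibition above 0.42, the validation set average plus 4 SD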;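 note: Nile Red retained in cells so higher fluorescence means more efflux inhibition; 0 = negative control wells and 1 = enniatin B 25 µM full block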); conditions: S. cerevisiae pump-expressing triplex, Nile Red efflux flow cytometry; at 10 µM; stronger effect = higher value; the pumps come from Candida albicans
[15] = target: ATP-binding cassette sub-family B member 6 (Homo sapiens) (UniProt Q9NP58); assay: ABCB6 transporter inhibitors, pilot screen, K562-ABCB6 cells, flow cytometry, validation set (AID 588550;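 active = inhibition above the screen-wide mean plus 3 SD, about 51%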;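 note: 0% = DMSO wells and 100% = benzethonium chloride 70 µM positive control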); conditions: K562-ABCB6 porphyrin accumulation, 1 h, at 10 µM, stronger effect = higher value
ATP-binding cassette sub-family B member 6 (Homo sapiens), sequence (Q9NP58 whole entry, looked up): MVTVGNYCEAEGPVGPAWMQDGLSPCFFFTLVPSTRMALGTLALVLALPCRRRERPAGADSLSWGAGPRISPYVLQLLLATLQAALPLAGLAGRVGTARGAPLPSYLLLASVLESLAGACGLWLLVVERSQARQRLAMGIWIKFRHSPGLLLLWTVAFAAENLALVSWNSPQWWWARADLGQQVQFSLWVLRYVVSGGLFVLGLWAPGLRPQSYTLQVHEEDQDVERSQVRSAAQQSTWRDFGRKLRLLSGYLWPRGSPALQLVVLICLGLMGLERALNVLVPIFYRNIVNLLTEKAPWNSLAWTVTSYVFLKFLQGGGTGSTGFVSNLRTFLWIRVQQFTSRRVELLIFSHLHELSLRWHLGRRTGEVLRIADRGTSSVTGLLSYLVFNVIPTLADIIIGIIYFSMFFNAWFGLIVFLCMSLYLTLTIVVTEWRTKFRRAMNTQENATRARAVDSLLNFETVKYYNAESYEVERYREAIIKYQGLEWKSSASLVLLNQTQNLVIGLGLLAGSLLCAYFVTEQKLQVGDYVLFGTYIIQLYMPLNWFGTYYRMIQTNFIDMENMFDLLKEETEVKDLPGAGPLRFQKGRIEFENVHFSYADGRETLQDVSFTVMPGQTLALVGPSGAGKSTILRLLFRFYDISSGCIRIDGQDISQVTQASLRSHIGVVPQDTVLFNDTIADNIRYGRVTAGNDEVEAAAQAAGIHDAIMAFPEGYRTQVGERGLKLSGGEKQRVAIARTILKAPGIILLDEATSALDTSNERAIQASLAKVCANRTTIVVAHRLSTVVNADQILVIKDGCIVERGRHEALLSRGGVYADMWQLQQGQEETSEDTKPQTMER

[16] = promoters of myeloid differentiation in arrested cells, primary screen, cell-based, GFP/MAC1 double positive, flow cytometry, validation set (AID 588685;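 active = differentiation response of at least 50%, scaled between solvent and reference control, from cells with both markers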;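 note: compound exposure lasts four days before antibody staining and flow analysis; 0% = DMSO wells and 100% = 5 µM fulvestrant positive control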); conditions: ER-HoxA9 marrow cells, stronger effect = higher value, normalized: vehicle 0, fulvestrant 100

With `Cc1cccc(C)c1NC(=O)C1CCCCN1C` (stereo unspecified) the percent of DMSO control GFP [1] was 102% (inactive), the GFP response vs DMSO [2] was 104% (inactive) and the percent response of DMSO control [3] was 97.8% (inactive). The GFP response vs DMSO [4] was 90.1% (inactive), the GFP response, % of DMSO [5] was 97% (inactive) and the double positive events [6] was 62.6%. The vesicle binding response [6] was 92.5% (inactive), the inhibition [7] was -4.6% (inactive) and the superoxide response (% of plate) [8] was 104% (inactive). For the same compound, the aptamer binding inhibition [9] was 5% (inactive), the response [10] was 10.4% (inactive) and the inhibition [11] was 15.4% (inactive). For the same compound, the response [12] was 0.17% (inactive), the binding (% of control) [13] was 98.2% (inactive) and the efflux inhibition (fraction of control) [14] was -0.01 (inactive). The inhibition [15] was 1% (inactive) and the differentiation response [16] was -1.71% (inactive).
In the case of `COc1ccccc1/C=C/CN1CCN(Cc2ccc(F)cc2)C(CCO)C1` (stereo unspecified), the percent of DMSO control GFP [1] was 101% (inactive), the GFP response vs DMSO [2] was 98.8% (inactive) and the percent response of DMSO control [3] was 98.2% (inactive). The GFP response vs DMSO [4] was 91.6% (inactive), the GFP response, % of DMSO [5] was 98.5% (inactive) and the double positive events [6] was 63.2%. For the same compound, the vesicle binding response [6] was 171% (inactive), the inhibition [7] was -3.18% (inactive) and the superoxide response (% of plate) [8] was 92.6% (inactive). The aptamer binding inhibition [9] was 1% (inactive), the response [10] was 9.17% (inactive) and the inhibition [11] was -20.3% (inactive). For the same compound, the response [12] was 0.79% (inactive), the binding (% of control) [13] was 107% (inactive) and the efflux inhibition (fraction of control) [14] was -0.38 (inactive). For the same compound, the inhibition [15] was 8% (inactive) and the differentiation response [16] was -3.4% (inactive).
In the case of `CC(C)(C)OC(=O)COc1cc(OCC(=O)OC(C)(C)C)c2c(=O)cc(-c3ccccc3)oc2c1`, the percent of DMSO control GFP [1] was 105% (inactive), the GFP response vs DMSO [2] was 107% (inactive) and the percent response of DMSO control [3] was 102% (inactive). The GFP response vs DMSO [4] was 105% (inactive), the GFP response, % of DMSO [5] was 100% (inactive) and the double positive events [6] was 60.3%. For the same compound, the vesicle binding response [6] was 77.9% (inactive), the inhibition [7] was -29.2% (inactive) and the superoxide response (% of plate) [8] was 94.8% (inactive). For the same compound, the aptamer binding inhibition [9] was 1% (inactive), the response [10] was -17% (inactive) and the inhibition [11] was -7.67% (inactive). For the same compound, the response [12] was 2.77% (inactive), the binding (% of control) [13] was 105% (inactive) and the efflux inhibition (fraction of control) [14] was -0.07 (inactive). For the same compound, the inhibition [15] was 35% (inactive) and the differentiation response [16] was -4.57% (inactive).
With `COc1ccc2c(c1OC)C(=O)N1C2SC[C@H]1C(=O)NC1CC(C)(C)NC(C)(C)C1` (stereo partly specified) the percent of DMSO control GFP [1] was 99.8% (inactive), the GFP response vs DMSO [2] was 133% (inactive) and the percent response of DMSO control [3] was 111% (inactive). The GFP response vs DMSO [4] was 84.7% (inactive), the GFP response, % of DMSO [5] was 93.1% (inactive) and the double positive events [6] was 48.3%. The vesicle binding response [6] was 17.2% (active), the inhibition [7] was 1.61% (inactive) and the superoxide response (% of plate) [8] was 91.6% (inactive). The aptamer binding inhibition [9] was 6% (inactive), the response [10] was 3.43% (inactive) and the inhibition [11] was 39.2% (inactive). For the same compound, the response [12] was -0.76% (inactive), the binding (% of control) [13] was 103% (inactive) and the efflux inhibition (fraction of control) [14] was 0.09 (inactive). For the same compound, the inhibition [15] was 1% (inactive) and the differentiation response [16] was 30.3% (inactive).
For `COc1ccc(-c2nnc(-c3cc4c(ccc5ccccc54)oc3=O)o2)cc1`, the percent of DMSO control GFP [1] was 101% (inactive), the GFP response vs DMSO [2] was 93% (inactive) and the percent response of DMSO control [3] was 96.7% (inactive). For the same compound, the GFP response vs DMSO [4] was 89.7% (inactive), the GFP response, % of DMSO [5] was 98% (inactive) and the double positive events [6] was 61%. The vesicle binding response [6] was 244% (inactive), the inhibition [7] was -20.9% (inactive) and the superoxide response (% of plate) [8] was 75.6% (inactive). For the same compound, the aptamer binding inhibition [9] was -1% (inactive), the response [10] was 50.8% (active) and the inhibition [11] was 6.88% (inactive). The response [12] was 1% (inactive), the binding (% of control) [13] was 97.2% (inactive) and the efflux inhibition (fraction of control) [14] was 0.08 (inactive). For the same compound, the inhibition [15] was 0% (inactive) and the differentiation response [16] was -0.8% (inactive).
In the case of `COC(=O)C1=C(C)NC(C)=C(C(=O)OCCN(C)Cc2ccccc2)C1c1cccc([N+](=O)[O-])c1` (stereo unspecified), the percent of DMSO control GFP [1] was 101% (inactive), the GFP response vs DMSO [2] was 108% (inactive) and the percent response of DMSO control [3] was 96.5% (inactive). The GFP response vs DMSO [4] was 100% (inactive), the GFP response, % of DMSO [5] was 110% (inactive) and the double positive events [6] was 61.3%. For the same compound, the vesicle binding response [6] was 159% (inactive), the inhibition [7] was 0.25% (inactive) and the superoxide response (% of plate) [8] was 98.7% (inactive). The aptamer binding inhibition [9] was 1% (inactive), the response [10] was 0.14% (inactive) and the inhibition [11] was 57.5% (active). For the same compound, the response [12] was -9.84% (inactive), the binding (% of control) [13] was 97.3% (inactive) and the efflux inhibition (fraction of control) [14] was 0.01 (inactive). For the same compound, the inhibition [15] was -2% (inactive) and the differentiation response [16] was -1.65% (inactive).
With `Cc1ccc(S(=O)(=O)N2CCC(C(=O)N[C@@H](C)C(=O)NC3CCS(=O)(=O)C3)CC2)cc1` (stereo partly specified) the percent of DMSO control GFP [1] was 101% (inactive), the GFP response vs DMSO [2] was 96.6% (inactive) and the percent response of DMSO control [3] was 106% (inactive). The GFP response vs DMSO [4] was 89.3% (inactive), the GFP response, % of DMSO [5] was 96.3% (inactive) and the double positive events [6] was 57.7%. For the same compound, the vesicle binding response [6] was 144% (inactive), the inhibition [7] was 12.3% (inactive) and the superoxide response (% of plate) [8] was 103% (inactive). For the same compound, the aptamer binding inhibition [9] was 4% (inactive), the response [10] was -1.25% (inactive) and the inhibition [11] was -5.24% (inactive). For the same compound, the response [12] was 22.5% (active), the binding (% of control) [13] was 103% (inactive) and the efflux inhibition (fraction of control) [14] was 0.1 (inactive). The inhibition [15] was 13% (inactive) and the differentiation response [16] was -13.3% (inactive).
For `CC(C(=O)O)c1ccc(-c2ccccc2)c(F)c1` (stereo unspecified), the percent of DMSO control GFP [1] was 94.8% (inactive), the GFP response vs DMSO [2] was 104% (inactive) and the percent response of DMSO control [3] was 76.8% (inactive). The GFP response vs DMSO [4] was 128% (inactive), the GFP response, % of DMSO [5] was 84.8% (inactive) and the double positive events [6] was 66.4%. The vesicle binding response [6] was 1320% (inactive), the inhibition [7] was 1.62% (inactive) and the superoxide response (% of plate) [8] was 106% (inactive). For the same compound, the aptamer binding inhibition [9] was -1% (inactive), the response [10] was -7.02% (inactive) and the inhibition [11] was -9.46% (inactive). For the same compound, the response [12] was -1.04% (inactive), the binding (% of control) [13] was 103% (inactive) and the efflux inhibition (fraction of control) [14] was 0.05 (inactive). For the same compound, the inhibition [15] was 1% (inactive) and the differentiation response [16] was 0.24% (inactive).
